We go through 40 molecules from PubChem BioAssay (EPA / NIEHS).

The source made the active and inactive calls. The calls were made as follows: active = hit-call score of the fitted dose curve at least 0.9, where 1 is the maximum; inactive = score below 0.9.

A short description of this experiment: ATG_VDRE_CIS: Attagene CIS-FACTORIAL HepG2 Assay for human Vitamin D Receptor Element (VDRE) (AID 2282968). The conditions noted are these: HepG2 VDRE cis-reporter transcription, actives raise or lower the signal. As to the method: ATG_CIS is a cell-based, multiplexed-readout assay that uses HepG2, a human liver cell line, with measurements taken at 24 hours after chemical dosing in a 24-well plate.ATG_VDRE_CIS is one of 52 assay component(s) measured or calculated from the ATG_CIS assay. It is designed to make measurements of mRNA induction, a form of inducible reporter, as detected with fluorescence intensity signals by Reverse transcription polymerase chain reaction (RT-PCR) and Capillary electrophoresis technology.Data from the assay component ATG_VDRE_CIS was analyzed into 1 assay endpoint. This assay endpoint, ATG_VDRE_CIS, was analyzed with bidirectional fitting relative to DMSO as the negative control and baseline of activity. Using a type of inducible reporter, measures of mRNA for gain or loss-of-signal activity can be used to understand the reporter gene at the transcription factor-level as they relate to the gene VDR. Furthermore, this assay endpoint can be referred to as a primary readout, because this assay has produced multiple assay endpoints where this one serves a reporter gene function. To generalize the intended target to other relatable targets, this assay endpoint is annotated to the nuclear receptor intended target family, where the subfamily is non-steroidal.
Human liver HepG2 cells are transiently transfected with multiple reporter transcription units (MRTUs) in 6-well plates using FuGene 6 reagent (Roche; 3 ml FuGene/1 mg DNA). The MRTU constructs are regulated by a cis-regulating element (promoter). […] A major difference between the CIS and TRANS system is that in CIS activities of endogenous TFs are measured, whereas the TRANS assay evaluates changes in activities of exogenous, chimeric NR-Gal4 proteins. […] At the end of 24 hour incubation, total RNA was isolated using TriZol reagent (Invitrogen). The isolated RNA is then reverse-transcribed using oligo(dT) primer and Mo-MLV reverse transcriptase (Invitrogen) with DNAse I (Ambion) treatment for 30 min. The one-tenth of the produced cDNA was amplified by PCR using Taq DNA polymerase (Invitrogen) and two reporter sequence-specific primers. The PCR products were fluorescently labeled by primer extension with 6-arboxyfluorescein (6-FAM) 5'-labeled reporter sequence-specific primer (2 min at 95 C, 20 s at 68 C and 10 min at 72 C) and these products were digested with 5U of HpaI (New England Biolabs) for 2h at 37 C. The fragments were purified using Qiaquick PCR columns (Qiagen), analyzed on an ABI 3130xL genetic analyzer (Applied Biosystems) with peak positions identified by using a set of X-rhodamine (ROX)-labeled MapMarker1000 molecular weight standards (BioVentures). The raw capillary electrophoresis data was processed using Attagraph software (Attagene).
Take `O=C(Nc1cccc(C(F)(F)F)c1)c1cc(Br)cc(Br)c1O`: the AC50 – broadly, the concentration at which the activity in the assay is half-maximal – is 2.18 µM (active).
For the molecule `C=COCCCC`, the result was inactive.
As for `CC(=O)OCc1ccco1`, the call was inactive.
Still for that read-out and setting: in the case of `O=C1CCCN1CCO` it was “inactive”; in that of `CO[Si](CCC1CCC2OC2C1)(OC)OC` (stereo not given), “inactive”; in that of `CC(C)COC(=O)C=Cc1ccccc1`, “inactive”.
Turning to `CC/C=C\CCOC(=O)CCCCC`, the molecule was classed as inactive.
The same measure, in the same setting: under `C=C[Si](C)(C)O[Si](C)(C)C=C` stands “inactive”.
For the molecule `CCCCCCOc1cc(C)c(O)c(C)c1C`, the AC50 was 9.58 µM (active).
Regarding `Cc1ccc2oc(=O)ccc2c1`, the outcome was inactive.
In the case of `CCCCCCCC/C=C\CCCCCCCC(=O)OCCO`, the result was inactive.
The same measure, in the same setting: under `C[Si](C)(CCCN)O[Si](C)(C)CCCN` stands “inactive”; under `CCCc1ccc(OC)cc1`, “inactive”.
Same read-out and setting: under `CCCCCCCCO[C@@H]1O[C@H](CO)[C@@H](O)[C@H](O)[C@H]1O` stands “inactive”; under `N#CCc1ccc(Cl)cc1Cl`, “inactive”; under `CC(C)(C)c1ccc(N)cc1`, “inactive”.
Still for that read-out and setting: under `CCOC(=O)CC` stands “inactive”.
In the case of `C=CC(C)(C)C`, the result was inactive.
Take `CCC(Cc1ccccc1)(C(=O)c1ccc(N2CCOCC2)cc1)N(C)C` (stereo not given): the AC50 is 6.85 µM (active).
As for `ON(Cc1ccccc1)Cc1ccccc1`, the molecule was called inactive.
`CCOC(=O)N1CCC(=C2c3ccc(Cl)cc3CCc3cccnc32)CC1`: the AC50 was 1.37 µM (active).
As for `OCCc1ccncc1`, the call was inactive.
Same read-out and setting: in the case of `C=CCCCCCCCCC(=O)OCCCC` it was “inactive”; in that of `CCCCC(CC)CCC(CC(C)C)OS(=O)(=O)O` (stereo not given), “inactive”.
The same measure, in the same setting: under `Nc1ncn([C@@H]2O[C@H](CO)[C@@H](O)[C@H]2O)c(=O)n1` stands “inactive”; under `Cc1ccc(C(C)c2ccc(C)c(C)c2)cc1C`, “inactive”.
`CC1=Nc2ccc3ccccc3c2C1(C)C`: the AC50 was 2.97 µM (active).
As for `FC(F)=C(F)OC(F)(F)C(F)(F)C(F)(F)F`, the call was inactive.
As to `COCCCOCCCOC`, the molecule was called inactive.
In the case of `COCC(C)N` (stereo not given), the outcome was inactive.
Same read-out and setting: under `CCCCCCCCC(=O)OCC` stands “inactive”.
Turning to `CCC(C)OC(=O)c1ccc(O)cc1` (stereo not given), the AC50 is 62.7 µM (active).
Consider `CCC(CC)C(=O)O`, for which the call was inactive.
Same read-out and setting: under `O=S1(=O)OC(c2ccc(O)cc2)(c2ccc(O)cc2)c2ccccc21` stands “inactive”.
For `C=CC(=O)OCC(Br)CBr` (stereo not given), the half-maximal activity concentration (AC50) is 26.3 µM (active).
Turning to `N[C@H]1C(O)O[C@H](CO)[C@H](O)[C@@H]1O` (stereo not given in full), the result was inactive.
`Oc1ccc(Cl)cc1Cc1cc(Cl)ccc1O`: the AC50 was 7 µM (active).
In the case of `C=C(C)[C@@H]1CCC2=CCC[C@@H](C)[C@]2(C)C1`, the molecule was called inactive.
With `CN(C)c1ccc(N=Nc2ccccc2C(=O)O)cc1`, the AC50 is 16.4 µM (active).
In the case of `COC(=O)c1sccc1S(N)(=O)=O`, the result was inactive.
